# Sampled rows, rich in hits. Any-hit rate of the full collection: about 3.6%.
# Sfp inh = blocks B. subtilis Sfp PPTase activity; Q9F4F7; Biochemical Sfp PPTase activity, qHTS; AID 1490; 3.5% of 310,000 active; Potency, µM, hits mostly inhibitors;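 further: the enzyme is Sfp with the accession as filed and its product quenches rhodamine fluorescence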
#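 Step 1, compound plus 15 nM Sfp-PPTase, 15 min, room temperature. Step 2, add rhodamine-CoA (5 uM) and BHQ-2-YbbR (12.5 uM). Step 3, read 525/598 nm fluorescence at 0 and 30 min.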
# Epigenetic reg = derepresses silenced GFP reporter in murine cells; murine LDR cells, GFP reporter derepression, 30 h; Potency, µM (doses to about 53.9 µM), hits mostly activators; AID 1865; 0.2% of 280,000 active; further: nearly all actives have a fitted effect of over 60% in size
#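 Murine LDR cells carrying a silenced, genomically integrated CMV-driven GFP reporter were exposed to compound for 30 hours at 37 C. After PBS washes, GFP-positive cells (20–120 um objects) were counted by laser-scanning microplate cytometry.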
# GCN5L2 inh = inhibitors of human GCN5L2 histone acetyltransferase; Q92830; GCN5L2 HAT assay, ThioGlo1 CoA-SH fluorescence; Potency, µM (doses to about 58.9 µM), usual class: inhibitors; 0.21% of 390,000 active; AID 504327
#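 GCN5L2 (20nM final) in 50mM HEPES, 0.1mM EDTA pH 7.5, 0.01% Tween-20 was preincubated 15 min at room temperature with compound, then given ThioGlo1 (50uM), H3(1-25) peptide (75uM) and acetyl-CoA (70uM); CoA-thiol fluorescence (Ex340/Em540) was read at 0 and 20 min.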
# NPSR antagonist = antagonists of human neuropeptide S receptor cAMP signaling. CHO-NPSR cells, cAMP TR-FRET, antagonist mode. Q6W5P4. Potency, µM (doses to about 38.3 µM), hits mostly inhibitors. 1% of 220,000 active; further: nearly all actives have a fitted effect of over 50% in size
# Target sequence (Q6W5P4 whole entry, looked up): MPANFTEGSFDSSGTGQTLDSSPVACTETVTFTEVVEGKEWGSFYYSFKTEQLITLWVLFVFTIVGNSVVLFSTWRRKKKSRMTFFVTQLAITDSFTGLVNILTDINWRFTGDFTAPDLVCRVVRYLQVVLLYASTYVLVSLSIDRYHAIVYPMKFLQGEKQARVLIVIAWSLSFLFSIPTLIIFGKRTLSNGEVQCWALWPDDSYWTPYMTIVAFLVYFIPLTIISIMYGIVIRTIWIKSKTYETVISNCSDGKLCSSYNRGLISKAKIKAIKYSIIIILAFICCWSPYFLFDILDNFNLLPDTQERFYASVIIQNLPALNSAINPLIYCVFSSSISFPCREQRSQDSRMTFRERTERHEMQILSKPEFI
# IMPase Li cell = IMPase inhibition in cells with lithium potentiation; 0.35% of 210,000 active; CHO-M1 cells, IP1 TR-FRET (IP-One), carbachol + lithium; Potency, µM (top dose mostly 59.4 µM), most hits filed as inhibitors;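 further: IP1 builds up when IMPase is blocked and the TR-FRET signal falls; nearly all actives have a fitted effect of over 50% in size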
#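 Concentration–response in CHO-M1 cells, lithium-potentiated; 30 min at 37C. IP1 detected by competitive TR-FRET after 10 min lysis at RT. Hill-fitted AC50.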
# JMJD2E inh = JMJD2E (human) inhibition; B2RXH2; JMJD2E catalytic domain, FDH-coupled NADH fluorescence (FDH is formaldehyde dehydrogenase); Potency, µM (doses to about 57.1 µM), usual class: inhibitors; 1.6% of 230,000 active; AID 2147; active means well fitted inhibition curve with a large enough effect, not every such curve was filed as active; inconclusive means small, poorly fitted or top-dose-only effect, or another doubt; inactive means no such curve, though single readings can be large or run the other way; further: nearly all actives have a fitted effect of over 50% in size
# A number is an active result; - = inactive; ? = inconclusive; . = no result shown; ! = not confirmed by another sample; [ ] = another dose, or the depositor's remark. Unless noted, the call rests on the fitted dose curve; in most records, active means well fitted curve in the direction sought with a large enough effect; inconclusive means small, poorly fitted or top-dose-only effect, or another doubt; inactive means no such curve, though single readings can be large; an effect the other way counts as inactive or inconclusive.
SMILES,Sfp inh,Epigenetic reg,GCN5L2 inh,NPSR antagonist,IMPase Li cell,JMJD2E inh
CCOc1cccc(-c2cc(C(=O)N/N=C/c3cccc(OC)c3O)[nH]n2)c1,.,-,.,.,.,.
O=c1c2cccc(Cl)c2nc2n1Cc1ccccc1-2,14µM,-,?,-,.,-
COc1ccc(N2C(=O)[C@@H]3C(c4cccnc4)=NO[C@@H]3C2=O)cc1,79.4µM,-,-,-,.,-
COc1cccc(CN2C[C@]34C=C[C@@H](C[C@@H]3S2(=O)=O)O4)c1,89.1µM,-,?,-,.,-
O=S(=O)(c1ccc(Cl)cc1)c1nnn2c1nc(N1CCCCC1)c1sccc12,.,-,-,.,.,.
CO[C@H]1COC(=O)[C@@H](C)COC(=O)[C@H](C)NC(=O)C/C=C\[C@H]1C,-,-[10.1 µM],.,.,.,.
O=S1(=O)[C@H]2C[C@@H]3C=C[C@@]2(CN1Cc1cccc(F)c1)O3,-,.,-,.,.,.
CCN(CC)P(=O)(Nc1ccc(C)cc1Br)c1ccc(N(C)C)cc1NC(=O)c1ccco1 (centres undefined),-,-,-,10µM,-,-
Cc1ccc(/C=C2/SC(=O)NC2=S)o1,22µM,-,?,13µM,?,?
CCc1cc2cc3c(cc2nc1SCC(=O)Nc1nccs1)OCO3,?,-,-,10µM,13µM,-
CN(C)C(=O)c1ccc(-c2nc(NCc3cccnc3)c3ccccc3n2)cc1,-,-,-,.,-,-
O=C(O)c1cc(S(=O)(=O)Nc2cccc(Cl)c2)ccc1O,.,-,.,.,.,.
O=C(O)c1ccnc2c(O)cccc12,.,.,-,.,.,.
CC#CCN1c2ccccc2[C@]23C[C@@H](C(=O)OC)N(S(=O)(=O)c4c(C)noc4C)C2=NC(C(=O)OC)=C(C(=O)OC)[C@H]13,-,.,.,.,-,-[11.4 µM]
CC/C=C/C#N,.,.,.,.,-,.
COc1cc2c(cc1CC=C(C)C)C(=O)C[C@@H](c1ccc(O)cc1)O2,-,.,-,.,.,.
N#CCCn1cnc2c1NC=NC2Cl (centres undefined),-,-,.,.,-,-
COc1cccc(-c2nnc3n2N=C(c2cc(OC)ccc2OC)CS3)c1,-,-,-,?,-,-
BrC/C=C/CBr,.,.,.,.,-,.
COC(=O)c1cc(N2C(=O)C3C(C2=O)C2(C)C=CC3(C)O2)ccc1Cl (centres undefined),7.9µM,-,?,?,-,-
COc1ccc2[nH]c(=O)c(CN(Cc3ccco3)Cc3nnnn3Cc3ccccc3)cc2c1,56µM,?,-,?,?,?
Fc1ccc2[nH]c3c(N4CCc5ccccc5C4)ncnc3c2c1,-,-,-,-,.,?
O=c1[nH]c(SCc2ccc(Cl)cc2)nc2ccsc12,-,-,-,-,-,-
O/C(=C\c1nc2ccccc2nc1/C=C(\O)c1ccccc1)c1ccccc1,40µM,?,-,-,-,-
O=C1CCN(CCc2ccccc2)CCN1C(CSc1ccc(Br)cc1)Cc1ccccc1 (centres undefined),-,.,.,.,.,.
SMILES,Sfp inh,Epigenetic reg,GCN5L2 inh,NPSR antagonist,IMPase Li cell,JMJD2E inh
CCc1nn2c(=O)cc(COC(=O)c3cccc(NC(=O)CCc4ccccc4)c3)nc2s1,.,-,-,.,.,.
COc1ccccc1CNc1nc(C)c(C(C)=O)s1,?,.,-,.,.,.
C/C(C/C(C)=C1/SC(=S)NC1=O)=C1\SC(=S)NC1=O,79µM,-,-,-,-,-
CC(C)N1CCc2c(sc(NC(=O)c3cc(-c4cccs4)nc4ccccc34)c2C(N)=O)C1,?,17.8µM,-,-,-,-
O=C(COc1ccc(Cl)cc1)NCc1nnc(SCC(=O)NC2CCCCC2)o1,?,-,-,-,11µM,-
CCCn1c(NCc2ccccc2C)nc2ccccc21,.,-,-,.,.,.
CC(=O)N1CCCc2cc(S(=O)(=O)N3CCCC(C(=O)Nc4cccc(Cl)c4C)C3)ccc21 (centres undefined),.,-,-,.,.,.
Cn1c(=O)c(C=Nc2ccccc2)c(O)c2ccccc21,-,-,-,-,.,-
Cc1noc(C)c1-c1ccc2ncnc(NCc3ccccc3Cl)c2c1,-,.,.,.,.,.
Cc1ccc(/C=N/Nc2cc(C)nc(NCc3ccccc3)n2)cc1,16µM,-,-,?,.,-
Cc1ccc(CN(Cc2cccnc2)C(=O)CN2C(=O)COc3ccccc32)o1,28.2µM,-,-,-[7.67 µM],-,-
